# In the supplement of paper PMC12282887:
# ± gives the standard deviation of the averaged measurements.
# How the values were obtained:
# Assay in all cases: promoter activity interaction Z-score (Lux/OD deviation from empty-vector control); higher = stronger promoter induction by the compound
# [1] = tested on: E. coli BW25113 acrABp lux reporter
# Procedure, shortened: (§1)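 Low-copy luxCDABE promoter reporters were carried by E. coli BW25113, either wild type or lacking one of three genes, grown in 40 µl LB Lennox in 384-well plates at 37°C. Each compound was run at four 1:2 dilutions in biological duplicates, with OD600 and luminescence read every 30 min for 12 h. Integration used 0–8 h for wild type and 1–9 h for deletion strains, and wells under 10% of the median growth value were removed. Luminescence normalised to growth was fitted against a control, and the Z-transformed residual is the score.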
# [2] = tested on: E. coli BW25113 micFp lux reporter
# Procedure, shortened: as §1
# [3] = tested on: E. coli BW25113 ompFp lux reporter
# Procedure, shortened: as §1
# [4] = tested on: E. coli BW25113 robp lux reporter
# Procedure, shortened: as §1
# [5] = 0.53 µg/ml, genetic background: wild type
# [6] = 0.53 µg/ml, genetic background: ΔmarA
# [7] = 0.53 µg/ml, genetic background: Δrob
# [8] = 0.53 µg/ml, genetic background: ΔsoxS
# [9] = 1.1 µg/ml, genetic background: wild type
# [10] = 1.1 µg/ml, genetic background: ΔmarA
# [11] = 1.1 µg/ml, genetic background: Δrob
# [12] = 1.1 µg/ml, genetic background: ΔsoxS
# [13] = 2.1 µg/ml, genetic background: wild type
# [14] = 2.1 µg/ml, genetic background: ΔmarA
# [15] = 2.1 µg/ml, genetic background: Δrob
# [16] = 2.1 µg/ml, genetic background: ΔsoxS
# [17] = 4.2 µg/ml, genetic background: wild type
# [18] = 4.2 µg/ml, genetic background: ΔmarA
# [19] = 4.2 µg/ml, genetic background: Δrob
# [20] = 4.2 µg/ml, genetic background: ΔsoxS
compound,measurement,setting,value
Cc1onc(-c2ccccc2)c1C(=O)N[C@@H]1C(=O)N2[C@@H]1SC(C)(C)[C@@H]2C(=O)O [Oxacillin],promoter activity interaction Z-score,[1]; [5],0.053 ± 0.18
same,promoter activity interaction Z-score,[1]; [6],-0.268 ± 0.44
same,promoter activity interaction Z-score,[1]; [7],-0.0793 ± 0.23
same,promoter activity interaction Z-score,[1]; [8],-0.33 ± 0.59
same,promoter activity interaction Z-score,[1]; [9],0.196 ± 0.12
same,promoter activity interaction Z-score,[1]; [10],1.12 ± 0.86
same,promoter activity interaction Z-score,[1]; [11],0.498 ± 0.18
same,promoter activity interaction Z-score,[1]; [12],-0.172 ± 0.078
same,promoter activity interaction Z-score,[1]; [13],0.0571 ± 0.33
same,promoter activity interaction Z-score,[1]; [14],0.268 ± 0.39
same,promoter activity interaction Z-score,[1]; [15],-0.074 ± 0.13
same,promoter activity interaction Z-score,[1]; [16],0.181 ± 0.15
same,promoter activity interaction Z-score,[1]; [17],0.273 ± 0.22
same,promoter activity interaction Z-score,[1]; [18],0.585 ± 0.21
same,promoter activity interaction Z-score,[1]; [19],0.529 ± 0.22
same,promoter activity interaction Z-score,[1]; [20],0.643 ± 0.31
same,promoter activity interaction Z-score,[2]; [5],-0.0698 ± 0.15
same,promoter activity interaction Z-score,[2]; [6],-0.00609 ± 0.034
same,promoter activity interaction Z-score,[2]; [7],0.0977 ± 0.018
same,promoter activity interaction Z-score,[2]; [8],-0.311 ± 0.1
same,promoter activity interaction Z-score,[2]; [9],0.087 ± 0.12
same,promoter activity interaction Z-score,[2]; [10],0.0472 ± 0.028
same,promoter activity interaction Z-score,[2]; [11],-0.0746 ± 0.027
same,promoter activity interaction Z-score,[2]; [12],-0.46 ± 0.051
same,promoter activity interaction Z-score,[2]; [13],-0.222 ± 0.18
same,promoter activity interaction Z-score,[2]; [14],-0.0625 ± 0.059
same,promoter activity interaction Z-score,[2]; [15],-0.00193 ± 0.23
same,promoter activity interaction Z-score,[2]; [16],-0.245 ± 0.077
same,promoter activity interaction Z-score,[2]; [17],-0.192 ± 0.041
same,promoter activity interaction Z-score,[2]; [18],-0.163 ± 0.035
same,promoter activity interaction Z-score,[2]; [19],-0.112 ± 0.052
same,promoter activity interaction Z-score,[2]; [20],-0.2749 ± 0.002
same,promoter activity interaction Z-score,[3]; [5],0.23 ± 0.46
same,promoter activity interaction Z-score,[3]; [6],-0.204 ± 0.21
same,promoter activity interaction Z-score,[3]; [7],0.703 ± 0.91
same,promoter activity interaction Z-score,[3]; [8],0.0892 ± 0.53
same,promoter activity interaction Z-score,[3]; [9],0.678 ± 0.061
same,promoter activity interaction Z-score,[3]; [10],0.797 ± 0.28
same,promoter activity interaction Z-score,[3]; [11],1.14 ± 0.72
same,promoter activity interaction Z-score,[3]; [12],-0.107 ± 0.53
same,promoter activity interaction Z-score,[3]; [13],0.461 ± 0.27
same,promoter activity interaction Z-score,[3]; [14],0.0383 ± 0.29
same,promoter activity interaction Z-score,[3]; [15],0.0292 ± 0.36
same,promoter activity interaction Z-score,[3]; [16],0.0474 ± 0.046
same,promoter activity interaction Z-score,[3]; [17],1.42 ± 0.14
same,promoter activity interaction Z-score,[3]; [18],1.05 ± 0.48
same,promoter activity interaction Z-score,[3]; [19],0.898 ± 0.69
same,promoter activity interaction Z-score,[3]; [20],0.846 ± 0.19
same,promoter activity interaction Z-score,[4]; [5],0.088 ± 0.58
same,promoter activity interaction Z-score,[4]; [6],-0.319 ± 0.36
same,promoter activity interaction Z-score,[4]; [7],0.652 ± 0.036
same,promoter activity interaction Z-score,[4]; [8],0.106 ± 0.47
same,promoter activity interaction Z-score,[4]; [9],0.612 ± 0.26
same,promoter activity interaction Z-score,[4]; [10],0.925 ± 0.46
same,promoter activity interaction Z-score,[4]; [11],0.609 ± 0.17
same,promoter activity interaction Z-score,[4]; [12],0.778 ± 0.55
same,promoter activity interaction Z-score,[4]; [13],0.467 ± 0.023
same,promoter activity interaction Z-score,[4]; [14],-0.206 ± 0.25
same,promoter activity interaction Z-score,[4]; [15],0.275 ± 0.38
same,promoter activity interaction Z-score,[4]; [16],0.757 ± 0.4
